Test [1] in a line: qHTS assay to identify small molecule agonists of the sonic hedgehog signaling (Shh) pathway (AID 1259368). Also: nearly all actives have a fitted effect of over 15% in size. Also: potency is read from the fitted curve at half-maximal effect. The essentials: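 Quantitative high-throughput format using a Gli1-driven firefly luciferase reporter line derived from NIH/3T3 cells. After a 24 hr compound treatment at 37 C and 5% CO2, luminescence reported Gli1 response element activity.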
Test [2] is described as follows: qHTS assay to identify small molecule antagonists of the sonic hedgehog signaling (Shh) pathway (AID 1259369). Also: nearly all actives have a fitted effect of over 45% in size. Also: potency is read from the fitted curve at half-maximal effect. An outline of the steps:
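Stable Gli1-Luc reporter NIH/3T3 clone; quantitative HTS in stimulated mode with conditioned medium. Luminescence measured after 24hr compound treatment at 37 C.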

In test [3] the target is Estrogen receptor beta (Homo sapiens) (UniProt Q92731). Nature of the test: qHTS assay to identify small molecule agonists of the estrogen receptor beta (ER-beta) signaling pathway (AID 1259377; active = well fitted activation curve with a large enough effect in the signal ratio in the repeat runs, not every such curve was filed as active; the % refers to the signal ratio). An outline of the steps:
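Measured by fluorescence intensity from a B/G FRET beta-lactamase substrate (2 h, room temperature) in ER-beta-UAS-bla HEK293T cells treated with DMSO-dissolved compounds for 16 hr at 37C and 5% CO2.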

A short description of test [4]: qHTS assay to identify small molecule agonists of the androgen receptor (AR) signaling pathway in the presence of an antagonist - cell viability counter screen (AID 1259379; active = well fitted curve in the direction sought with a large enough effect in the repeat runs; an effect the other way counts as inactive or inconclusive; also: nearly all actives have a fitted effect of over 25% in size; also: potency is read from the fitted curve at half-maximal effect). An outline of the steps: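 Nilutamide-containing (3.0uM final) MDA-kb2 cultures, 3,000 cells/well, were treated with compounds across 15 concentrations. After 16 hr at 37C with no CO2, cell viability was determined by CellTiter-Fluor fluorescence in the luciferase assay wells.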

The nature of test [5]: qHTS assay to identify small molecule agonists of the estrogen receptor beta (ER-beta) signaling pathway - cell viability counter screen (AID 1259380; active = well fitted curve in the direction sought with a large enough effect in the repeat runs; an effect the other way counts as inactive or inconclusive; also: nearly all actives have a fitted effect of over 30% in size; also: potency is read from the fitted curve at half-maximal effect). An outline of the steps:
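Steps: plate ER-beta-UAS-bla HEK293T cells, rest 6 hr; add compounds in DMSO; incubate 16 hr at 37C, 5% CO2; add FRET substrate 2 hr; add CellTiter-Glo, wait 30 min at room temperature; read luminescence.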

Test [6] in a line: qHTS assay to identify small molecule antagonists of the estrogen receptor beta (ER-beta) signaling pathway - cell viability counter screen (AID 1259382; active = well fitted curve in the direction sought with a large enough effect in the repeat runs; an effect the other way counts as inactive or inconclusive; also: nearly all actives have a fitted effect of over 55% in size; also: potency is read from the fitted curve at half-maximal effect). The essentials:
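Viability is scored by CellTiter-Glo luminescence (30 min, room temperature) in ER-beta-UAS-bla HEK293T wells already read for reporter fluorescence. Compound exposure lasts 16 hr at 37C alongside 1nM 17-beta-estradiol in charcoal-stripped serum medium.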

Test [7] in a line: qHTS assay to identify small molecule agonists or antagonists of the thyroid stimulating hormone receptor (TSHR) signaling pathway - wild type cell line counter screen (AID 1259384). The essentials: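 Wild-type Hek293 cells, 800/well, 18 h at 37C, then compound with Ro20-1724 for 30 min RT. cAMP by HTRF (cAMP-d2/anti-cAMP cryptate), 1 h RT, fluorescence read. 15 concentrations, triplicates.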

In test [8] the target is Androgen receptor (Homo sapiens) (UniProt P10275). As to the kind of experiment: qHTS assay to identify small molecule agonists of the androgen receptor (AR) signaling pathway in the presence of an antagonist (AID 1259381). Also: nearly all actives have a fitted effect of over 15% in size. An outline of the steps: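 Reporter-gene luminescence from MDA-kb2 cells exposed 16hr at 37C (0% CO2) to 15-point compound titrations with 3.0uM final nilutamide as AR antagonist.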

Test [9] concerns the target Estrogen receptor (Homo sapiens) (UniProt P03372). As to the kind of experiment: qHTS assay to identify small molecule agonists of the estrogen receptor alpha (ER-alpha) signaling pathway in the presence of an antagonist (AID 1259383). Also: top concentration of the series differs between compounds; nearly all actives have a fitted effect of over 15% in size. An outline of the steps:
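Readout was ERE-driven luciferase luminescence in VM7Luc4E2 cells, which express full-length ER-alpha endogenously. Compounds were tested at 15 concentrations for 22hr alongside 10.0nM ICI-182,780 (final concentration).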

Inconclusive results are not listed. Activity calls are given as the source filed them. Unless noted, calls follow the shape of the full dose curve.

Estrogen receptor beta (Homo sapiens), sequence (Q92731 whole entry, looked up): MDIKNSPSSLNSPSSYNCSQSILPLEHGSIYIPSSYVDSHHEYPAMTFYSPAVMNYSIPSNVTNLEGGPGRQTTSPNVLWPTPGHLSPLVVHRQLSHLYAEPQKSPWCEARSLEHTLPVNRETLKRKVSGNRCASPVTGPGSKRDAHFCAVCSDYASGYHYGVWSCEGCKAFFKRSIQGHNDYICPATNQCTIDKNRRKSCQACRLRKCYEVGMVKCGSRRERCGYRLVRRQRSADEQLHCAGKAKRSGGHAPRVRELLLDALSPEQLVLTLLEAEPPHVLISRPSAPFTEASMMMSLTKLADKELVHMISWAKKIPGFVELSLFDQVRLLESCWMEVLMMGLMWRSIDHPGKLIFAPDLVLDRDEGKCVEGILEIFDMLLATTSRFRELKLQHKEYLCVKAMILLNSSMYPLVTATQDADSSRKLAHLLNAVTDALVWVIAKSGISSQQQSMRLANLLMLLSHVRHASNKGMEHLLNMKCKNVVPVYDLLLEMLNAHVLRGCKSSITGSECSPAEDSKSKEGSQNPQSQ
Estrogen receptor (Homo sapiens), sequence (P03372 whole entry, looked up): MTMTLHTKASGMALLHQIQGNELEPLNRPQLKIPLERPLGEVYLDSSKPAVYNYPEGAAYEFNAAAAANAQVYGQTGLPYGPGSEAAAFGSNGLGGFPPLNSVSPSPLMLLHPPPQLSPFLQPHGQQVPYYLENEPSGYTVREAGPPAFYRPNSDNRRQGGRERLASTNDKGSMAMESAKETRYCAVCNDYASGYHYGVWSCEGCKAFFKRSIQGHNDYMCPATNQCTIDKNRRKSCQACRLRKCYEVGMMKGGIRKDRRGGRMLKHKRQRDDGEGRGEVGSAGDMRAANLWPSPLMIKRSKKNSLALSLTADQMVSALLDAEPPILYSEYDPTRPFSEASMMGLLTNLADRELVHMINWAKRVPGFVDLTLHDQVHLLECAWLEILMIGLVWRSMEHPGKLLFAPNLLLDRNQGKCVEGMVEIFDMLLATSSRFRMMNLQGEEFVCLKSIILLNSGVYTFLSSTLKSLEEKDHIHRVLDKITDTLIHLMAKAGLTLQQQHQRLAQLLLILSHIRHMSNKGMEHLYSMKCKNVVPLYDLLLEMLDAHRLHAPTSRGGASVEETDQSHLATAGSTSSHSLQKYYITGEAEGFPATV
Androgen receptor (Homo sapiens), sequence (P10275 whole entry, looked up): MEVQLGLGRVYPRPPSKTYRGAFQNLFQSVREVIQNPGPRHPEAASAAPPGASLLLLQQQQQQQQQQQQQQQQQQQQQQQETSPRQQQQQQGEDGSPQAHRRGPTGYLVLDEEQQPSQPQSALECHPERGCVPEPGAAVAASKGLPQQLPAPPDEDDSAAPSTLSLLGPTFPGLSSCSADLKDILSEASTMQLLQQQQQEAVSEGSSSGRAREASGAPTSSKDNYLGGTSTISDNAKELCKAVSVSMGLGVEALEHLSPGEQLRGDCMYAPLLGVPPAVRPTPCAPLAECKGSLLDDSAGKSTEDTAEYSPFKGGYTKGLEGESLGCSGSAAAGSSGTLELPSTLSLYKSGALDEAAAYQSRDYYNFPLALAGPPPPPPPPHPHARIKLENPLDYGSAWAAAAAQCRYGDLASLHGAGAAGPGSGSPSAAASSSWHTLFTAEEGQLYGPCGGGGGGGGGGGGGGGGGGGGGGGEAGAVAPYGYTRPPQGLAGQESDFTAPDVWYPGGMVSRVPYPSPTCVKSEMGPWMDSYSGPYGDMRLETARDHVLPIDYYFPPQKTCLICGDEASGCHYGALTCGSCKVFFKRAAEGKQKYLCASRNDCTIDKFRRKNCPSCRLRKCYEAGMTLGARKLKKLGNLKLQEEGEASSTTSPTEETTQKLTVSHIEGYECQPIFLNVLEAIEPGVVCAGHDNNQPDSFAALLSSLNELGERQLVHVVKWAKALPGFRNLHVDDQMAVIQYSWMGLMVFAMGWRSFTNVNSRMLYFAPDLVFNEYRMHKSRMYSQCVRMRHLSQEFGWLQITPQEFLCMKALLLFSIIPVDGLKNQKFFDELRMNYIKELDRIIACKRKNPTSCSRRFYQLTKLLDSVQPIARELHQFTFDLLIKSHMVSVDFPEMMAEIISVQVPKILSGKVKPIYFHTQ

In the case of `CCOC(=O)OC(C)OC(=O)[C@@H]1N2C(=O)[C@@H](NC(=O)[C@H](N)c3ccccc3)[C@H]2SC1(C)C` (stereo partly drawn), the Potency entry in test [1], in test [2], in [3], in test [4], in [5] and in [6] was “inactive” throughout. For the same molecule, the molecule was classed as inactive in test [7].

For the molecule `CC(=O)OCC(=O)NCCCOc1cccc(CN2CCCCC2)c1`, the Potency result in test [1], in [2], in test [3], in test [4], in test [5] and in test [8] was “inactive” in each case. The Potency result in test [6] was “inactive”. The result in test [7] was inactive.

Consider `O=c1[nH]c2ccc(Cl)cc2o1`, for which the Potency result in test [1], in [2], in test [3], in [4], in [5] and in test [6] was “inactive” in each case. Besides, the result in test [7] was inactive.

Consider `C=CC(=O)OCC1CC2CC1C1CCC(COC(=O)C=C)C21` (stereo not drawn), for which the Potency entry in [1], in [3], in test [4] and in test [6] was “inactive” throughout. For the same molecule, the Potency in [2] is 19.3 µM (active). The molecule was classed as inactive in test [7].

On to `CC(=O)OCCN(CCOC(C)=O)c1ccc(N=Nc2ccc([N+](=O)[O-])cc2C#N)cc1`, for which the Potency entry in [1], in [3] and in [6] was “inactive” throughout. The Potency in test [2] was 30.6 µM (active); in test [4] it was 54.5 µM (active). The molecule was called inactive in test [7].

On to `CC1(CN2CCC(n3c(=O)[nH]c4ccccc43)CC2)OCc2ccccc2-n2cccc21` (stereo not drawn), for which the Potency result in test [1], in test [3] and in test [9] was “inactive” each time. In addition, the Potency is 23.7 µM (active) in test [2], 29.8 µM (active) in [4], 23.7 µM (active) in test [5] and 29.8 µM (active) in [6]. Also, the call in [7] was inactive.

For `CS(=O)(=O)c1ccc(-c2cn3ccccc3n2)cc1`, the Potency is 11.9 µM (active) in test [1] and 33.5 µM (active) in [2]. Also, the Potency entry in test [3], in [4], in test [8], in test [6] and in test [9] was “inactive” in each case. Moreover, the molecule was classed as inactive in test [7].

In the case of `CC(C)(C)C(=O)C(=O)O`, the Potency entry in test [1], in [2], in test [3], in test [4], in test [5] and in test [6] was “inactive” in each case.

With `C[C@@H](O[C@H]1OCCN(Cc2n[nH]c(=O)[nH]2)[C@H]1c1ccc(F)cc1)c1cc(C(F)(F)F)cc(C(F)(F)F)c1`, the Potency result in test [1], in test [3] and in test [8] was “inactive” throughout. The Potency in test [2] was 13.3 µM (active); in test [5], 26.6 µM (active); in [6] it was 29.8 µM (active). Moreover, the result in test [7] was inactive.

Take `O=C1NCCN1CCO`: the Potency entry in test [1], in test [2], in test [3], in [4], in test [5] and in test [6] was “inactive” each time.

Regarding `C=C1C[C@@]23CC[C@H]4[C@@](C)(CCC[C@@]4(C)C(=O)O[C@@H]4O[C@H](CO)[C@@H](O)[C@H](O)[C@H]4O)[C@@H]2CC[C@]1(O[C@@H]1O[C@H](CO)[C@@H](O)[C@H](O[C@@H]2O[C@H](CO)[C@@H](O)[C@H](O)[C@H]2O)[C@H]1O[C@@H]1O[C@H](CO)[C@@H](O)[C@H](O)[C@H]1O)C3`, the Potency entry in test [1], in test [2], in test [3], in test [4], in [5] and in [8] was “inactive” throughout. Further, the Potency result in test [6] and in test [9] was “inactive” in each case. Also, the result in test [7] was inactive.

Take `Cc1cc2c(OCC(CNC(C)(C)C)OC(=O)c3ccccc3)cccc2[nH]1` (stereo not drawn): the Potency entry in test [1], in test [3], in [5] and in test [6] was “inactive” each time. In addition, the Potency in [2] is 8.41 µM (active). For the same molecule, the molecule was classed as inactive in test [7].

Regarding `Nc1nnc(-c2ccc([N+](=O)[O-])o2)o1`, the Potency entry in test [1], in test [2], in [3] and in test [6] was “inactive” in each case. In addition, the Potency in test [4] is 54.5 µM (active). For the same molecule, the outcome in test [7] was inactive.

In the case of `CCCCN(CCCC)C(C(N)=O)c1ccc(OC)cc1` (stereo not drawn), the Potency result in [1], in test [2], in test [3], in test [4], in test [5] and in test [6] was “inactive” each time.

Turning to `Cc1cscn1`, the Potency result in test [1], in [2], in test [3], in [4], in test [5] and in test [8] was “inactive” each time. For the same molecule, the Potency entry in [6] and in test [9] was “inactive” each time. Besides, the molecule was called inactive in test [7].

In the case of `CCOc1cccc(-n2cc(C(=O)N3CCN(c4cc(C(=O)O)c5ccccc5c4)CC3)nc2-c2ccc(C)cc2)c1`, the Potency result in test [1], in test [2], in test [3], in test [4] and in [8] was “inactive” in each case. The Potency in test [5] is 14.7 µM (active).

For the molecule `CCC(=O)OC`, the Potency result in test [1], in [2], in test [3], in test [4], in test [5] and in test [8] was “inactive” throughout. In addition, the Potency entry in test [6] and in test [9] was “inactive” throughout. Also, the outcome in test [7] was inactive.

For `O=C(O)CCC(=O)C(=O)O`, the Potency result in [1], in test [2], in [3], in test [4], in test [5] and in test [6] was “inactive” each time. Moreover, the Potency entry in test [9] was “inactive”. In test [7], the outcome was inactive.

`CCC=CC#N`: the Potency in test [1] was 29.7 µM (active). The Potency result in [2], in test [3], in test [4], in test [5], in test [6] and in test [9] was “inactive” throughout. The molecule was called inactive in test [7].

Turning to `CCC1(CO)COCOC1`, the Potency result in test [1], in test [2], in [3], in [4], in test [5] and in test [6] was “inactive” throughout. For the same molecule, in test [9], the Potency result is “inactive”. Further, the outcome in test [7] was inactive.

As to `c1ccc2sc(SN(C3CCCCC3)C3CCCCC3)nc2c1`, the Potency entry in test [1], in test [2], in [3], in test [4], in test [5] and in [6] was “inactive” each time. Also, the molecule was called inactive in [7].

`O=C(Cn1ccnc1[N+](=O)[O-])NCCO`: the Potency entry in [1], in [2], in test [3], in [4], in test [5] and in test [8] was “inactive” each time. Also, the Potency result in test [6] was “inactive”. Also, in [7], the result was inactive.

For `CCC(C)(C)OC`, the Potency result in test [1], in test [2], in test [3], in [4], in [5] and in [6] was “inactive” each time. Besides, in test [9], the Potency entry is “inactive”. In addition, the call in test [7] was inactive.

`OC(CCN1CCCC1)(c1ccccc1)C1CCCCC1` (stereo not drawn): the Potency result in [1], in test [3], in [4], in [5], in test [8] and in test [6] was “inactive” in each case. The Potency in [2] is 8.41 µM (active). In addition, the call in test [7] was inactive.

Turning to `O[C@@H]1CO[C@H]2[C@@H]1OC[C@@H]2O`, the Potency entry in [1], in test [2], in [3], in test [4], in test [5] and in [6] was “inactive” each time. Besides, the Potency result in test [9] was “inactive”. Also, the molecule was called inactive in test [7].

For the molecule `CC(C)(O)c1ccc(CNC(=O)c2cccnc2Oc2ccc3nonc3c2)cc1`, the Potency result in test [1], in test [3], in test [4], in test [6] and in [9] was “inactive” in each case. The Potency in test [2] was 0.486 µM (active). In addition, the result in test [7] was inactive.

`CCN(CC)CCNC(=O)COc1ccc(OC)cc1`: the Potency entry in test [1], in test [2], in test [3], in [4], in test [5] and in test [6] was “inactive” in each case. Moreover, the Potency result in [9] was “inactive”.

`O=C(O)CCc1nc(-c2ccccc2)c(-c2ccccc2)o1`: the Potency entry in test [1], in [2], in test [3], in test [4] and in [6] was “inactive” in each case. Moreover, the outcome in test [7] was inactive.
